PI5P4K alpha inh = PI5P4K alpha (human) kinase inhibition; P48426; PI5P4Kalpha enzyme, ADP-Glo luminescence, 60 min; hits give low values; max response, %; actives 1.2% (n = 330,000); AID 652105; active = max response of -50% or lower; inconclusive = between -30% and -50%; inactive = -30% or higher; note: value at the top dose of about 77 µM; % is set by controls: 0 for no effect and ±100 for the full control effect
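Reactions run in 0.038 M HEPES pH 7.4, 0.28 mM EGTA, 0.1% CHAPS and 5% DMSO, with PI5P4Kalpha, substrate, compound and 5 microM ATP final, one hour at room temperature. Readout is ADP-Glo luminescence.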
G9a block = blocks human histone lysine methyltransferase G9a. AID 504332. Potency, µM (doses to about 102 µM), inactives show at the top dose activity, negative = inhibition, hits mostly inhibitors. G9a H3K9 monomethylation, AlphaScreen, 2 h. Q96KQ7. actives 8.8% (n = 350,000); note: potency is the fitted concentration of half-maximal effect; % is set by controls: 0 for no effect and ±100 for the full control effect; nearly all actives have a fitted effect of over 75% in size
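G9a (20 nM) was preincubated 15 min with compound, then reacted 2 h at room temperature with 500 nM biotin-H3K9 peptide and 20 µM SAM. Monomethyl-H3K9 detected by AlphaScreen using anti-H3K9me1 antibody.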
PLK1 PBD block = inhibitors of human PLK1 polo-box domain binding; P53350; AID 720504; Potency, µM, without a hit: max response, negative = inhibition, actives largely listed as inhibitors; actives 2.8% (n = 360,000); Plk1 PBD binding of FITC phosphopeptide, fluorescence polarization; note: potency is the fitted concentration of half-maximal effect; series mostly up to about 57 µM; % is set by controls: 0 for no effect and ±100 for the full control effect; nearly all actives have a fitted effect of over 65% in size
HP1b chromo inh = inhibitors of HP1-beta chromodomain binding to methylated histone tails. P83916. AlphaScreen HP1-beta / biotin-H3K9me3 peptide binding. Potency, µM (top dose mostly 114 µM), for the others: at the highest dose activity change, negative = inhibition, actives largely listed as inhibitors. actives 0.56% (n = 390,000); note: potency is the fitted concentration of half-maximal effect; nearly all actives have a fitted effect of over 70% in size
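HP1-beta protein (50 nM final) preincubated 30 min at room temperature with biotinylated H3(1-18)K9me3 peptide (50 nM) in PBS pH 7.4, 0.01% Tween-20, then compound added for 30 min. AlphaScreen streptavidin donor/nickel chelate acceptor beads (10 ug/mL final), 30 min dark, luminescence read.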
JMJD2A Tudor inh = JMJD2A Tudor domain (human) inhibition | Potency, µM (doses to about 114 µM), inactives show top-dose activity change, negative = inhibition, most hits filed as inhibitors | O75164 | actives 4.4% (n = 390,000) | AID 504339 | AlphaScreen JMJD2A-Tudor / H3K4me3 peptide binding; note: potency is the fitted concentration of half-maximal effect; % is set by controls: 0 for no effect and ±100 for the full control effect; nearly all actives have a fitted effect of over 50% in size
BAZ2B inh = BAZ2B (human) inhibition; actives 4.4% (n = 360,000); AlphaScreen BAZ2B-H3K14Ac peptide displacement; Potency, µM (series often up to 114 µM), for inactives: at the highest dose activity change, negative = inhibition, actives largely listed as inhibitors; note: potency is the fitted concentration of half-maximal effect; % is set by controls: 0 for no effect and ±100 for the full control effect; nearly all actives have a fitted effect of over 60% in size
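Inhibition is scored as reduced AlphaScreen emission. The BAZ2B/b-H3(5-23)K14Ac complex (50 nM each) in PBS pH 7.4, 0.01% Tween-20 meets compound (up to 110 uM) for 30 min at RT before bead addition.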
An asterisk follows results filed as active; ? = inconclusive; / = not tested or not shown; [ ] = dose if it differs, or a comment. A selection: hits, their analogues and other compounds. The true share with any hit is near 12%. Unless noted, calls come from the whole dose curve; as a rule, active = well fitted curve in the direction sought with a large enough effect; inconclusive = small, poorly fitted or top-dose-only effect, or another doubt; inactive = no such curve, though single readings can be large; an effect the other way counts as inactive or inconclusive.

SMILES	PI5P4K alpha inh	G9a block	PLK1 PBD block	HP1b chromo inh	JMJD2A Tudor inh	BAZ2B inh
CC(C)(C)Nc1nc(-c2ccc3c(c2)CCN3C(=O)C2CC2)cs1	0	40µM*	?	?	?	?
COc1ccccc1NC(=S)NC(=O)C(C)(C)C	/	40µM*	-12%	15%	-23%	-2%
OCCN1CCN(CC(O)COCCOc2ccc(Br)cc2)CC1 (stereo not drawn)	-22	-13%[59 µM]	11µM*	?	18µM*	20%
COc1ccc(CCC(=O)N2CCCC(Nc3ccc(C)c(C)c3)C2)cc1OC (stereo not drawn)	2	45µM*	?	-14%	?	?
COc1ccc(C)cc1N(C)C(=O)c1c2c(nc3ccccc13)C(=O)N(C1CCCCC1)C2	/	15%[59 µM]	/	?	-28%	-7%
COc1ccc(N2CCN(C(=O)c3ccc(S(=O)(=O)N4CCCC4)cc3)CC2)cc1	-2	79µM*	-17%	-18%	-31%	-26%
Clc1ccc(-c2csc(-c3cccnc3)n2)s1	4	40µM*	0%	114%	53%	3%
CCOC(=O)c1cccc(NC(=O)CCCn2c(C)c3cnn(-c4ccccc4)c(=O)c3c2C)c1	/	-25%[59 µM]	/	-9%	?	-30%
CCCCCCCCCCCCCCCCCCc1ccc(C(=O)/C=C/C(=O)O)cc1	/	4%[59 µM]	/	/	/	/
CCOc1cccc(CNc2ccc(O)cc2)c1OCc1ccc(Cl)cc1	-13	14µM*	-8%	-7%	79µM*	-35%[57.1 µM]
COc1ccc(Cl)cc1N(CC(=O)Nc1ccccc1C(=O)N1CCOCC1)S(C)(=O)=O	8	28%	4%	46%	-3%	-2%
O=C1CSC(=Nc2ccc(O)cc2)N1	2	7%	-13%	24%	-5%	-13%
COc1ccc(CNC(=O)CSc2nnc3c(n2)[nH]c2ccccc23)cc1	-7	11%	-2%	22%	-8%	-5%
COc1cccc(CNC(=O)c2ccc(-n3c(C)cc4c3CCC(C)C4)cc2)c1 (stereo not drawn)	/	-10%[59 µM]	/	25%	-21%	-19%
COc1ccc(-c2cc3nc(-c4ccc(C)cc4)cc(C(F)(F)F)n3n2)cc1	/	-32%[59 µM]	/	39%	9%	7%
Cc1ccc2c(c1)cc(CN(Cc1ccco1)C(=O)COc1ccccc1)c1nnnn12	-11	?	24µM*	?	-32%[57.1 µM]	8%
S=C(NCCc1ccccc1)NCCN1CCOCC1	-3	-5%	1%	50%	-8%	-8%
O=C(CNC(=O)c1ccco1)Nc1ccc(F)c(Cl)c1	1	9%	-8%	29%	0%	-12%
Cc1oncc1C(=O)NC(C)C	1	45µM*	-12%	38%	6%	4%
O=C(NCCc1c[nH]c2ccccc12)[C@@H]1C[C@H]1[C@@H](NP(=O)(c1ccccc1)c1ccccc1)c1ccccc1	/	79µM*	/	/	/	?
O=C(/C=C/c1ccc(O)c(O)c1)O[C@H](Cc1ccc(O)c(O)c1)C(=O)O	/	?	/	/	/	3.5µM*
CC(=O)Oc1cc(C(=O)OCC(=O)N2CCc3ccccc3C2)cc(OC(C)=O)c1OC(C)=O	-13	/	?	?	1.6µM*	/
CC1=NN(c2nc(-c3ccc(C)cc3)cs2)C(=O)C1N=Nc1ccc2ccccc2c1 (stereo not drawn)	-14	1µM*	-11%	-28%	?	?
COc1ccc(CC(=O)N(Cc2nc(-c3ccc(C)cc3)no2)C(C)C)cc1	/	5%[59 µM]	/	58%	15%	1%
O=c1[nH]c(=O)c2nc3c4ccccc4c4ccccc4c3nc2[nH]1	12	40µM*	21µM*	-7%	-32%[11.4 µM]	56µM*

Screens from PubChem BioAssay.
